The values below come from PubChem BioAssay (EPA / NIEHS).

Molecules are shown by their SMILES. Activity calls are given as the source filed them. Rule for the calls: active = hit-call score of the fitted dose curve at least 0.9, where 1 is the maximum; inactive = score below 0.9.

This test is described as follows: CCTE_Mundy_HCI_Cortical_NOG_NeuriteLength: CCTE's Neurite Outgrowth Assay in rat cortical cells for Neurite Length, Mundy Lab (AID 2284213).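 For AC50: neurites imaged about 48 to 50 h after chemical exposure began.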 On the procedure: CCTE_Mundy_HCI_Cortical_NOG is a multiplexed, cell-based-readout assay that uses rat primary cortical cells with measurements taken at 50.33 hours after chemical dosing in a microplate: 96-well plate.CCTE_Mundy_HCI_Cortical_NOG_NeuriteLength is one of four components of the CCTE_Mundy_HCI_Cortical_NOG assay. It measures neurite outgrowth related to the neurite length using High Content Imaging of fluorescently labelled markers.[…] Using a type of morphology reporter, loss -of-signal activity can be used to understand developmental effects.
Exposure starts 2 hours post-plating by adding 10 ul of the working solution to 90 ul of media in the wells for a 1/10 dilution. Forty-eight hours after chemical treatment cells are fixed by direct addition of 100 ul of warm (37C) Dulbecco's phosphate buffered saline (DPBS) fixative solution containing 8% paraformaldehyde, 8% sucrose, and 0.1% of 3 mg/ml Hoechst 33342 into each well. Primary antibodies are prepared by dilution in Immunocytochemical Staining Buffer (ISB), 10X Dulbecco's PBS, 0.1% Saponin, 5% Bovine Serum Albumin, 0.5% NaN3 (Sodium Azide) and betaIII-tubulin (rabbit anti-betaIII-tubulin, 1:800) followed by Alexa Fluor-488 secondary (1:500) to label neuronal cell bodies and neurites. A Cellomics ArrayScan VTi HCS Reader is used for automated image acquisition and analysis of neurite outgrowth.
Broadly, the AC50 is the midpoint of the concentration-response curve, whichever way the signal moves. Take `CCC[CH2][Sn]([Cl])([CH2]CCC)[CH2]CCC`: the half-maximal activity concentration (AC50) was 0.0882 µM (active).
Consider `COP(=S)(OC)SCN1C(=O)c2ccccc2C1=O`, for which the compound was called inactive.
With `ClC1=C(Cl)C2(Cl)C3C(Cl)C=CC3C1(Cl)C2(Cl)Cl` (configuration not stated), the AC50 is 22.5 µM (active).
On to `CC(C)COC(=O)c1ccccc1C(=O)OCC(C)C`, for which the result was inactive.
Same read-out and setting: the result for `CCCCOC(=O)c1ccccc1C(=O)OCc1ccccc1` reads “inactive”; that for `OCCOCCO`, “inactive”.
Same read-out and setting: the result for `CN(C)[C@@H]1C(=O)C(C(N)=O)=C(O)[C@@]2(O)C(=O)C3=C(O)c4c(O)cccc4[C@@](C)(O)[C@H]3C[C@@H]12` reads “inactive”; that for `Nc1cc(Cl)cc(C(=O)O)c1Cl`, “inactive”; that for `[O-][Cl+]O`, “inactive”.
On the same count and under the same terms, the result for `CNC(=O)Oc1cccc2c1OC(C)(C)C2` reads “inactive”.
Consider `COC(=O)Nc1nc2ccccc2[nH]1`, for which the concentration at half-maximal activity (AC50) is 12.5 µM (active).
Take `CC(C)(C)C(O)(CCc1ccc(Cl)cc1)Cn1cncn1` (configuration not stated): the outcome was inactive.
